# Measured values: PubChem BioAssay AID1159580 (chemical genetic matrix, 2015)
# Where “and” joins values, the source holds several entries; their conditions need not be identical. Identical values can stand only once. The whole screen tested about 5,500 compounds, of which about 2,000 (36%) were called active. Another 18% or so got no clear call; they are omitted. No stated cut-off is given here; in the data, active means normalized growth mostly below about 0.91 (no sharp cut-off); inconclusive means no clear call, values can overlap the other calls; inactive means mostly above about 0.92. The list shows a part of the results. Some compounds were tested as several samples or in several runs, with calls that do not always agree.
# Assay: chemical genetic growth profiling, strain panel (AID 1159580);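 further: tested at 20 µM; growth read once vehicle control cultures reached saturation at 30 °C; 1 = growth at the plate median or of vehicle wells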
# Conditions: growth OD
smiles,measurement,setting,value
NCC(O)c1ccc(O)cc1 (stereo not given),normalized growth,"S. cerevisiae deletion strains, locus YKL009W, strain mrt4, stronger effect = lower value",1.01 (inactive)
same,normalized growth,"S. cerevisiae deletion strains, locus YKL068W, stronger effect = lower value",0.984 (inactive)
same,normalized growth,"S. cerevisiae deletion strains, locus YKL085W, strain MDH1 (second series), stronger effect = lower value",0.989 (inactive)
same,normalized growth,"S. cerevisiae deletion strains, locus YKL085W, strain MDH1, stronger effect = lower value",0.989 (inactive)
same,normalized growth,"S. cerevisiae deletion strains, locus YKL160W, strain elf1, stronger effect = lower value",0.998 (inactive)
same,normalized growth,"S. cerevisiae deletion strains, locus YKL190W, strain CNB1, stronger effect = lower value",1 (inactive)
same,normalized growth,"S. cerevisiae deletion strains, locus YKR001C, strain vps1, stronger effect = lower value",0.967 (inactive)
same,normalized growth,"S. cerevisiae deletion strains, locus YKR026C, strain gcn3, stronger effect = lower value",0.998 (inactive)
same,normalized growth,"S. cerevisiae deletion strains, locus YKR091W, strain srl3, stronger effect = lower value",0.999 (inactive)
same,normalized growth,"S. cerevisiae deletion strains, locus YLL001W, strain dnm1, stronger effect = lower value",1 (inactive)
same,normalized growth,"S. cerevisiae deletion strains, locus YLL026W, stronger effect = lower value",0.99 (inactive)
same,normalized growth,"S. cerevisiae deletion strains, locus YLL041C, strain sdh2, stronger effect = lower value",1.01 (inactive)
same,normalized growth,"S. cerevisiae deletion strains, locus YLR027C, strain aat2, stronger effect = lower value",0.993 (inactive)
same,normalized growth,"S. cerevisiae deletion strains, locus YLR039C, strain RIC1, stronger effect = lower value",1.02 (inactive)
same,normalized growth,"S. cerevisiae deletion strains, locus YLR058C, strain SHM2, stronger effect = lower value",0.995 (inactive)
same,normalized growth,"S. cerevisiae deletion strains, locus YLR102C, strain apc9, stronger effect = lower value",0.972 (inactive)
same,normalized growth,"S. cerevisiae deletion strains, locus YLR113W, strain HOG1, stronger effect = lower value",1.02 (inactive)
same,normalized growth,"S. cerevisiae deletion strains, locus YLR221C, strain rsa3, stronger effect = lower value",1 (inactive)
same,normalized growth,"S. cerevisiae deletion strains, locus YLR258W, strain gsy2, stronger effect = lower value",1.01 (inactive)
same,normalized growth,"S. cerevisiae deletion strains, locus YLR262C, strain YPT6 (second series), stronger effect = lower value",0.983 (inactive)
same,normalized growth,"S. cerevisiae deletion strains, locus YLR262C, strain YPT6, stronger effect = lower value",1.06 (inactive)
same,normalized growth,"S. cerevisiae deletion strains, locus YLR268W, strain sec22, stronger effect = lower value",0.922 (inactive)
same,normalized growth,"S. cerevisiae deletion strains, locus YLR320W, strain mms22, stronger effect = lower value",1.04 (inactive)
same,normalized growth,"S. cerevisiae deletion strains, locus YLR330W, strain CHS5, stronger effect = lower value",0.996 (inactive)
same,normalized growth,"S. cerevisiae deletion strains, locus YLR342W, strain FKS1 (second series), stronger effect = lower value",1.03 (inactive)
same,normalized growth,"S. cerevisiae deletion strains, locus YLR342W, strain FKS1, stronger effect = lower value",0.981 (inactive)
same,normalized growth,"S. cerevisiae deletion strains, locus YLR357W, strain rsc2, stronger effect = lower value",0.973 (inactive)
same,normalized growth,"S. cerevisiae deletion strains, locus YLR370C, strain arc18, stronger effect = lower value",1.01 (inactive)
same,normalized growth,"S. cerevisiae deletion strains, locus YLR371W, strain rom2, stronger effect = lower value",0.981 (inactive)
same,normalized growth,"S. cerevisiae deletion strains, locus YLR384C, strain iki3, stronger effect = lower value",1 (inactive)
same,normalized growth,"S. cerevisiae deletion strains, locus YLR418C, strain cdc73, stronger effect = lower value",0.967 (inactive)
same,normalized growth,"S. cerevisiae deletion strains, locus YML016C, strain PPZ1, stronger effect = lower value",0.998 (inactive)
same,normalized growth,"S. cerevisiae deletion strains, locus YML032C, strain rad52, stronger effect = lower value",0.962 (inactive)
same,normalized growth,"S. cerevisiae deletion strains, locus YML120C, strain ndi1, stronger effect = lower value",1.01 (inactive)
same,normalized growth,"S. cerevisiae deletion strains, locus YML124C, strain tub3, stronger effect = lower value",0.99 (inactive)
same,normalized growth,"S. cerevisiae deletion strains, locus YMR058W, strain fet3, stronger effect = lower value",1.02 (inactive)
same,normalized growth,"S. cerevisiae deletion strains, locus YMR078C, strain ctf18, stronger effect = lower value",0.968 (inactive)
same,normalized growth,"S. cerevisiae deletion strains, locus YMR125W, strain sto1, stronger effect = lower value",0.993 (inactive)
same,normalized growth,"S. cerevisiae deletion strains, locus YMR129W, stronger effect = lower value",1.01 (inactive)
same,normalized growth,"S. cerevisiae deletion strains, locus YMR205C, strain PFK2, stronger effect = lower value",0.994 (inactive)
same,normalized growth,"S. cerevisiae deletion strains, locus YMR223W, strain ubp8, stronger effect = lower value",0.997 (inactive)
same,normalized growth,"S. cerevisiae deletion strains, locus YMR231W, strain pep5, stronger effect = lower value",0.995 (inactive)
same,normalized growth,"S. cerevisiae deletion strains, locus YMR263W, strain SAP30, stronger effect = lower value",0.727 (active) and 1 (inactive)
same,normalized growth,"S. cerevisiae deletion strains, locus YMR307W, strain GAS1, stronger effect = lower value",0.985 (inactive)
same,normalized growth,"S. cerevisiae deletion strains, locus YNL067W, strain RPL9B, stronger effect = lower value",0.991 (inactive)
same,normalized growth,"S. cerevisiae deletion strains, locus YNL071W, strain lat1, stronger effect = lower value",1.01 (inactive)
same,normalized growth,"S. cerevisiae deletion strains, locus YNL128W, strain TEP1, stronger effect = lower value",0.993 (inactive)
same,normalized growth,"S. cerevisiae deletion strains, locus YNL153C, strain GIM3, stronger effect = lower value",0.991 (inactive) and 1.02 (inactive)
same,normalized growth,"S. cerevisiae deletion strains, locus YNL175C, strain NOP13, stronger effect = lower value",1.01 (inactive)
same,normalized growth,"S. cerevisiae deletion strains, locus YNL183C, strain NPR1, stronger effect = lower value",0.918 (inactive)
same,normalized growth,"S. cerevisiae deletion strains, locus YNL197C, strain WHI3, stronger effect = lower value",1.04 (inactive)
same,normalized growth,"S. cerevisiae deletion strains, locus YNL209W, strain ssb2, stronger effect = lower value",1.02 (inactive)
same,normalized growth,"S. cerevisiae deletion strains, locus YNL224C, strain SQS1, stronger effect = lower value",1.01 (inactive)
same,normalized growth,"S. cerevisiae deletion strains, locus YNL233W, strain BNI4, stronger effect = lower value",0.977 (inactive)
same,normalized growth,"S. cerevisiae deletion strains, locus YNL248C, strain rpa49, stronger effect = lower value",1.02 (inactive)
same,normalized growth,"S. cerevisiae deletion strains, locus YNL250W, strain rad50, stronger effect = lower value",0.976 (inactive)
same,normalized growth,"S. cerevisiae deletion strains, locus YNL271C, strain bni1, stronger effect = lower value",0.967 (inactive)
same,normalized growth,"S. cerevisiae deletion strains, locus YNL298W, strain CLA4, stronger effect = lower value",0.966 (inactive)
same,normalized growth,"S. cerevisiae deletion strains, locus YNL307C, strain MCK1, stronger effect = lower value",0.985 (inactive)
same,normalized growth,"S. cerevisiae deletion strains, locus YNL322C, strain KRE1 (second series), stronger effect = lower value",1 (inactive)
same,normalized growth,"S. cerevisiae deletion strains, locus YNL322C, strain KRE1, stronger effect = lower value",0.999 (inactive) and 1.02 (inactive)
same,normalized growth,"S. cerevisiae deletion strains, locus YNR049C, strain mso1, stronger effect = lower value",1 (inactive)
same,normalized growth,"S. cerevisiae deletion strains, locus YNR052C, strain pop2, stronger effect = lower value",0.982 (inactive)
same,normalized growth,"S. cerevisiae deletion strains, locus YOL006C, strain TOP1, stronger effect = lower value",0.943 (inactive)
same,normalized growth,"S. cerevisiae deletion strains, locus YOL012C, strain htz1",2.07 [resistant] (active)
same,normalized growth,"S. cerevisiae deletion strains, locus YOL147C, strain pex11, stronger effect = lower value",0.976 (inactive)
same,normalized growth,"S. cerevisiae deletion strains, locus YOR001W, strain rrp6, stronger effect = lower value",0.989 (inactive)
same,normalized growth,"S. cerevisiae deletion strains, locus YOR061W, strain CKA2, stronger effect = lower value",0.991 (inactive)
same,normalized growth,"S. cerevisiae deletion strains, locus YOR069W, strain VPS5, stronger effect = lower value",0.995 (inactive)
same,normalized growth,"S. cerevisiae deletion strains, locus YOR070C, strain gyp1, stronger effect = lower value",1 (inactive)
same,normalized growth,"S. cerevisiae deletion strains, locus YOR080W, strain dia2, stronger effect = lower value",0.985 (inactive)
same,normalized growth,"S. cerevisiae deletion strains, locus YOR083W, strain WHI5 (second series), stronger effect = lower value",1.01 (inactive)
same,normalized growth,"S. cerevisiae deletion strains, locus YOR083W, strain WHI5, stronger effect = lower value",0.977 (inactive)
same,normalized growth,"S. cerevisiae deletion strains, locus YOR106W, strain vam3, stronger effect = lower value",1.02 (inactive)
same,normalized growth,"S. cerevisiae deletion strains, locus YOR136W, strain idh2, stronger effect = lower value",0.982 (inactive)
same,normalized growth,"S. cerevisiae deletion strains, locus YOR144C, strain elg1, stronger effect = lower value",0.976 (inactive)
same,normalized growth,"S. cerevisiae deletion strains, locus YOR184W, strain ser1, stronger effect = lower value",0.971 (inactive)
same,normalized growth,"S. cerevisiae deletion strains, locus YOR231W, strain MKK1, stronger effect = lower value",1.01 (inactive)
same,normalized growth,"S. cerevisiae deletion strains, locus YOR265W, strain rbl2, stronger effect = lower value",1 (inactive)
same,normalized growth,"S. cerevisiae deletion strains, locus YOR270C, strain vph1, stronger effect = lower value",1.06 (inactive)
same,normalized growth,"S. cerevisiae deletion strains, locus YOR290C, strain snf2, stronger effect = lower value",1 (inactive)
same,normalized growth,"S. cerevisiae deletion strains, locus YOR316C, strain cot1, stronger effect = lower value",0.974 (inactive)
same,normalized growth,"S. cerevisiae deletion strains, locus YPL051W, strain arl3, stronger effect = lower value",0.995 (inactive)
same,normalized growth,"S. cerevisiae deletion strains, locus YPL055C, strain LGE1, stronger effect = lower value",1.02 (inactive) and 1.01 (inactive)
same,normalized growth,"S. cerevisiae deletion strains, locus YPL078C, strain atp4, stronger effect = lower value",1.01 (inactive)
same,normalized growth,"S. cerevisiae deletion strains, locus YPL106C, strain sse1, stronger effect = lower value",0.971 (inactive)
same,normalized growth,"S. cerevisiae deletion strains, locus YPL240C, strain hsp82, stronger effect = lower value",1 (inactive)
same,normalized growth,"S. cerevisiae deletion strains, locus YPL241C, strain CIN2, stronger effect = lower value",1 (inactive) and 1.01 (inactive)
same,normalized growth,"S. cerevisiae deletion strains, locus YPL256C, strain CLN2, stronger effect = lower value",0.97 (inactive)
same,normalized growth,"S. cerevisiae deletion strains, locus YPR119W, strain clb2, stronger effect = lower value",0.968 (inactive)
same,normalized growth,"S. cerevisiae deletion strains, locus YPR141C, strain kar3, stronger effect = lower value",0.976 (inactive)
same,normalized growth,"S. cerevisiae deletion strains, locus YPR163C, strain tif3, stronger effect = lower value",0.971 (inactive)
same,normalized growth,"S. cerevisiae deletion strains, locus YPR167C, strain met16, stronger effect = lower value",0.974 (inactive)
same,normalized growth,"S. cerevisiae deletion strains, strain wtn01, stronger effect = lower value",0.969 (inactive)
same,normalized growth,"S. cerevisiae strains, strain wild type, stronger effect = lower value",1 (inactive)
